Source: PubChem BioAssay AID1159580 (chemical genetic matrix, 2015)
Screen size: about 5,500 compounds; about 2,000 (36%) were called active. Not shown: some 18% with an inconclusive outcome. No stated cut-off is given here; in the data, active means normalized growth mostly below about 0.91 (no sharp cut-off); inconclusive means no clear call, values can overlap the other calls; inactive means mostly above about 0.92. This is one part of the list.

Test: chemical genetic growth profiling, strain panel (AID 1159580);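 further: tested at 20 µM; growth read once vehicle control cultures reached saturation at 30 °C; 1 = growth at the plate median or of vehicle wells; lower values mean less growth of the strain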
Details: growth OD

Measured: normalized growth

COc1cc(OC)c2c(c1)O[C@H](c1cc(OC)c(OC)c(OC)c1)[C@H](OC(=O)c1cc(OC)c(OC)c(OC)c1)C2
inactive: S. cerevisiae deletion strains, locus YAL013W, strain DEP1, hits give low values 1.01 | S. cerevisiae deletion strains, locus YBR021W, strain FUR4, hits give low values 0.998 | S. cerevisiae deletion strains, locus YBR229C, strain ROT2, hits give low values 1.02 | S. cerevisiae deletion strains, locus YCL029C, strain bik1, hits give low values 1.01 | S. cerevisiae deletion strains, locus YDL035C, strain GPR1, hits give low values 0.994 | S. cerevisiae deletion strains, locus YDL074C, strain BRE1, hits give low values 0.996 | S. cerevisiae deletion strains, locus YDL101C, strain DUN1, hits give low values 1 | S. cerevisiae deletion strains, locus YDL134C, strain PPH21, hits give low values 1 | S. cerevisiae deletion strains, locus YDL185W, strain tfp1, hits give low values 1.01 | S. cerevisiae deletion strains, locus YDL192W, strain arf1, hits give low values 1 | S. cerevisiae deletion strains, locus YDR101C, strain arx1, hits give low values 0.999 | S. cerevisiae deletion strains, locus YDR150W, strain NUM1, hits give low values 1.01 | S. cerevisiae deletion strains, locus YDR162C, strain NBP2, hits give low values 1 | S. cerevisiae deletion strains, locus YDR318W, strain mcm21, hits give low values 0.997 | S. cerevisiae deletion strains, locus YDR388W, hits give low values 1 | S. cerevisiae deletion strains, locus YDR502C, strain sam2, hits give low values 0.991 | S. cerevisiae deletion strains, locus YEL061C, strain CIN8, hits give low values 1.01 | S. cerevisiae deletion strains, locus YER110C, hits give low values 1 | S. cerevisiae deletion strains, locus YER155C, strain BEM2, hits give low values 1 | S. cerevisiae deletion strains, locus YER167W, strain BCK2, hits give low values 1.02 | S. cerevisiae deletion strains, locus YGL078C, strain dbp3, hits give low values 1 | S. cerevisiae deletion strains, locus YGL086W, strain mad1, hits give low values 0.991 | S. cerevisiae deletion strains, locus YGL248W, strain PDE1, hits give low values 1.01 | S. cerevisiae deletion strains, locus YGR078C, strain PAC10, hits give low values 1.02 | S. cerevisiae deletion strains, locus YGR135W, strain pre9, hits give low values 0.994 | S. cerevisiae deletion strains, locus YGR229C, strain SMI1, hits give low values 0.993 | S. cerevisiae deletion strains, locus YGR252W, strain gcn5, hits give low values 0.933 | S. cerevisiae deletion strains, locus YHR030C, strain SLT2, hits give low values 1.01 | S. cerevisiae deletion strains, locus YHR079C, strain IRE1 (second series), hits give low values 1 | S. cerevisiae deletion strains, locus YHR094C, strain hxt1, hits give low values 0.996 | S. cerevisiae deletion strains, locus YHR129C, strain ARP1, hits give low values 1.01 | S. cerevisiae deletion strains, locus YHR200W, strain rpn10, hits give low values 0.999 | S. cerevisiae deletion strains, locus YIL066C, strain RNR3, hits give low values 0.997 | S. cerevisiae deletion strains, locus YIL073C, strain SPO22, hits give low values 0.995 | S. cerevisiae deletion strains, locus YIL125W, strain kgd1, hits give low values 1 | S. cerevisiae deletion strains, locus YIR030C, strain dcg1, hits give low values 1.01 | S. cerevisiae deletion strains, locus YJL095W, strain BCK1, hits give low values 1.01 | S. cerevisiae deletion strains, locus YJL134W, strain LCB3, hits give low values 1.01 | S. cerevisiae deletion strains, locus YJL168C, strain set2, hits give low values 1 | S. cerevisiae deletion strains, locus YJL187C, strain SWE1 (second series), hits give low values 1 | S. cerevisiae deletion strains, locus YJR043C, strain POL32, hits give low values 0.992 | S. cerevisiae deletion strains, locus YJR075W, strain HOC1, hits give low values 1 | S. cerevisiae deletion strains, locus YKL009W, strain mrt4, hits give low values 0.983 | S. cerevisiae deletion strains, locus YKL068W, hits give low values 1.01 | S. cerevisiae deletion strains, locus YKL085W, strain MDH1 (second series), hits give low values 0.993 | S. cerevisiae deletion strains, locus YKL085W, strain MDH1, hits give low values 0.993 | S. cerevisiae deletion strains, locus YKL190W, strain CNB1, hits give low values 0.998 | S. cerevisiae deletion strains, locus YKR001C, strain vps1, hits give low values 0.99 | S. cerevisiae deletion strains, locus YLR039C, strain RIC1, hits give low values 1.01 | S. cerevisiae deletion strains, locus YLR058C, strain SHM2, hits give low values 1.01 | S. cerevisiae deletion strains, locus YLR102C, strain apc9, hits give low values 1 | S. cerevisiae deletion strains, locus YLR262C, strain YPT6, hits give low values 1.02 | S. cerevisiae deletion strains, locus YLR268W, strain sec22, hits give low values 1.01 | S. cerevisiae deletion strains, locus YLR330W, strain CHS5, hits give low values 1.01 | S. cerevisiae deletion strains, locus YLR342W, strain FKS1 (second series), hits give low values 1 | S. cerevisiae deletion strains, locus YLR371W, strain rom2, hits give low values 1.01 | S. cerevisiae deletion strains, locus YLR418C, strain cdc73, hits give low values 0.973 | S. cerevisiae deletion strains, locus YML016C, strain PPZ1, hits give low values 1 | S. cerevisiae deletion strains, locus YML032C, strain rad52, hits give low values 0.992 | S. cerevisiae deletion strains, locus YML124C, strain tub3, hits give low values 1 | S. cerevisiae deletion strains, locus YMR078C, strain ctf18, hits give low values 1 | S. cerevisiae deletion strains, locus YMR223W, strain ubp8, hits give low values 0.994 | S. cerevisiae deletion strains, locus YMR263W, strain SAP30, hits give low values 1 | S. cerevisiae deletion strains, locus YMR307W, strain GAS1, hits give low values 0.951 | S. cerevisiae deletion strains, locus YNL067W, strain RPL9B, hits give low values 1.01 | S. cerevisiae deletion strains, locus YNL128W, strain TEP1, hits give low values 1.02 | S. cerevisiae deletion strains, locus YNL153C, strain GIM3, hits give low values 1.01 | S. cerevisiae deletion strains, locus YNL233W, strain BNI4, hits give low values 1 | S. cerevisiae deletion strains, locus YNL250W, strain rad50, hits give low values 1 | S. cerevisiae deletion strains, locus YNL271C, strain bni1, hits give low values 1.01 | S. cerevisiae deletion strains, locus YNL298W, strain CLA4, hits give low values 1.01 | S. cerevisiae deletion strains, locus YNL307C, strain MCK1, hits give low values 1 | S. cerevisiae deletion strains, locus YNL322C, strain KRE1, hits give low values 1 | S. cerevisiae deletion strains, locus YNR052C, strain pop2, hits give low values 1.01 | S. cerevisiae deletion strains, locus YOL006C, strain TOP1, hits give low values 0.983 | S. cerevisiae deletion strains, locus YOL012C, strain htz1 0.884 | S. cerevisiae deletion strains, locus YOL147C, strain pex11, hits give low values 0.996 | S. cerevisiae deletion strains, locus YOR061W, strain CKA2, hits give low values 1 | S. cerevisiae deletion strains, locus YOR069W, strain VPS5, hits give low values 0.999 | S. cerevisiae deletion strains, locus YOR136W, strain idh2, hits give low values 0.997 | S. cerevisiae deletion strains, locus YOR144C, strain elg1, hits give low values 1 | S. cerevisiae deletion strains, locus YOR184W, strain ser1, hits give low values 0.987 | S. cerevisiae deletion strains, locus YOR316C, strain cot1, hits give low values 1 | S. cerevisiae deletion strains, locus YPL055C, strain LGE1, hits give low values 0.989 | S. cerevisiae deletion strains, locus YPL241C, strain CIN2, hits give low values 0.986 | S. cerevisiae deletion strains, locus YPR119W, strain clb2, hits give low values 0.995 | S. cerevisiae deletion strains, locus YPR141C, strain kar3, hits give low values 1 | S. cerevisiae deletion strains, locus YPR163C, strain tif3, hits give low values 0.997 | S. cerevisiae deletion strains, locus YPR167C, strain met16, hits give low values 1.01 | S. cerevisiae deletion strains, strain wtn01, hits give low values 0.992 | S. cerevisiae strains, strain wild type, hits give low values 1.01
